From PubChem BioAssay (NCATS)
Several values for one entry are separate records, joined by “and”; a condition that tells them apart may be missing. Identical values can stand only once. Results filed as inconclusive are left out. Activity calls are given as the source filed them. Unless noted, the call rests on the fitted dose curve; in most records, active means well fitted curve in either direction with a large enough effect (not every such curve was filed as active); inconclusive means small, poorly fitted or top-dose-only effect, or another doubt; inactive means flat fitted curve, though single readings scatter.

Experiments:
[1] = Stat Signaling Pathway (AID 446); details: ME-180 SIE beta-lactamase reporter, IL-6 stimulated, 5 h; series mostly up to 17.2 µM;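 further: ME-180 cervical cancer cells given 40 pM IL-6 alongside compound; SIE-controlled beta-lactamase reporter measured as 460/530 nm FRET emission ratio; on the % scale 0 is the no-effect control and ±100 the full control effect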
Method in brief: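 ME-180 cells carrying a SIE-driven beta-lactamase reporter are stimulated with 40 pM IL-6 for 5 h at 37C in the presence of compound. The 460/530 nm FRET substrate ratio is read after 2.5 h at RT. Data are normalised to 300 pM IL-6 and to 125 nM JAK inhibitor controls.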

[2] = biological target: Glucocorticoid receptor (Homo sapiens) (UniProt P04150); experiment: GR-GFP Redistribution (AID 450;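 active means compounds whose dose series gives a full or clear partial fitted curve of increased nuclear translocation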; further: potency means the concentration at half of the fitted maximal effect); details: U2OS GR-GFP nuclear translocation, laser cytometry, 2 h
[3] = biological target: Glucocorticoid receptor (Homo sapiens) (UniProt P04150); experiment: GR-EFC Redistribution (AID 451; calls by dose curve; further: potency means the concentration at half of the fitted maximal effect); details: CHO-K1 GR-EFC translocation, beta-gal luminescence, 2 h
Method in brief: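 CHO-K1 cells stably expressing nuclear-localized β-gal enzyme acceptor and GR fused C-terminally to the enzyme donor fragment; ligand-driven nuclear translocation restores β-gal by complementation. Compounds titrated up to 46 uM final, 2 h at 37 °C; luminescence read.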

[4] = biological target: Mitogen-activated protein kinase 10 (Mus musculus) (UniProt Q61831); experiment: JNK3 AlphaScreen Assay (AID 530); details: JNK3 lysate, c-Jun phosphorylation; series mostly up to 25.6 µM;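 further: kinase came from lysate of stimulated human HepG2 cells; signal reports phosphorylation of biotinylated GST-cJun 1-79 at Ser73 with 10 µM ATP; on the % scale 0 is the no-effect control and ±100 the full control effect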
Method in brief: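 Inhibitors reduce antibody binding to phosphorylated biotin-cJun, lowering AlphaScreen luminescence. Lysates from HepG2 cells pre-activated by IL-1beta plus TNF-alpha supplied JNK3; compounds were titrated.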

[5] = Cell Viability - N2a (AID 540; active means well fitted curve in the direction sought with a large enough effect; an effect the other way counts as inactive or inconclusive;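 further: plate controls were DMSO alone for no effect and tamoxifen control for full effect; nearly all actives have a fitted effect of over 45% in size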); details: N2a mouse neuroblastoma cell viability; series mostly up to 92.2 µM
Method in brief: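 Mouse neuroblastoma N2a cells, 1500/well, exposed to compounds 40 h at 37 °C in complete medium. Viability measured as cellular ATP by CellTiter-Glo luminescence; AC50 from Hill fits of concentration-response.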

[6] = Cell Viability - NIH 3T3 (AID 541; active means well fitted curve in the direction sought with a large enough effect; an effect the other way counts as inactive or inconclusive;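 further: plate controls were DMSO alone for no effect and tamoxifen positive control for full effect; nearly all actives have a fitted effect of over 25% in size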); details: NIH 3T3 cell viability, qHTS; series mostly up to 92.2 µM
Method in brief: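 Mouse NIH 3T3 fibroblasts, 1000 cells/well, rested 5 hr at 37 °C, then exposed to compound for 40 hr at 37 °C in complete medium. Viability read as intracellular ATP by CellTiter-Glo luminescence; AC50 from Hill-equation fits of concentration-response data.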

[7] = Cell Viability - HUV-EC-C (AID 542; active means well fitted curve in the direction sought with a large enough effect; an effect the other way counts as inactive or inconclusive; further: on the % scale 0 is the no-effect control and ±100 the full control effect; nearly all actives have a fitted effect of over 35% in size); details: HUV-EC-C endothelial cell viability, qHTS; series mostly up to 92.2 µM
Method in brief: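 HUV-EC-C human vascular endothelial cells, 1000/well, exposed to compound for 40 hr at 37 °C in complete medium. Intracellular ATP was read by CellTiter-Glo luminescence. AC50 came from Hill-equation fits of concentration-response data.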

[8] = Cell Viability - H-4-II-E (AID 543; active means well fitted curve in the direction sought with a large enough effect; an effect the other way counts as inactive or inconclusive; further: on the % scale 0 is the no-effect control and ±100 the full control effect; nearly all actives have a fitted effect of over 35% in size); details: H-4-II-E rat hepatoma viability; series mostly up to 92.2 µM
Method in brief: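 Rat hepatoma H-4-II-E cells, 1500 per well, treated 40 h at 37 °C in complete medium. Cellular ATP read by CellTiter-Glo luminescence; AC50 from Hill fits of concentration-response.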

[9] = Cell Viability - SH-SY5Y (AID 544; active means well fitted curve in the direction sought with a large enough effect; an effect the other way counts as inactive or inconclusive;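 further: 0% = DMSO alone and -100% = 100 µM tamoxifen; nearly all actives have a fitted effect of over 55% in size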); details: SH-SY5Y neuroblastoma cell viability; at 92.2 µM (top of the series)
Method in brief: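 SH-SY5Y human neuroblastoma cells (1500/well) incubated 5 h, then compound-treated 40 h at 37 °C in complete medium. Viability read as intracellular ATP by CellTiter-Glo luminescence after 20 min; AC50 from Hill-equation fits of qHTS concentration-response.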

[10] = Cell Viability - Renal Proximal Tubule (AID 545; active means well fitted curve in the direction sought with a large enough effect; an effect the other way counts as inactive or inconclusive;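 further: 0% = DMSO only and -100% = 100 µM tamoxifen; nearly all actives have a fitted effect of over 40% in size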); details: renal proximal tubule cells viability, primary cells of rat origin; series mostly up to 91.7 µM
Method in brief: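 Primary rat renal proximal tubule cells (1000/well) were treated with compounds for 40 hr at 37 °C in complete medium. Intracellular ATP was measured by CellTiter-Glo luminescence, and AC50 values came from Hill-equation fits of concentration-response data.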

Chain of Glucocorticoid receptor (Homo sapiens) (P04150 whole entry, looked up, the tested form may be a part): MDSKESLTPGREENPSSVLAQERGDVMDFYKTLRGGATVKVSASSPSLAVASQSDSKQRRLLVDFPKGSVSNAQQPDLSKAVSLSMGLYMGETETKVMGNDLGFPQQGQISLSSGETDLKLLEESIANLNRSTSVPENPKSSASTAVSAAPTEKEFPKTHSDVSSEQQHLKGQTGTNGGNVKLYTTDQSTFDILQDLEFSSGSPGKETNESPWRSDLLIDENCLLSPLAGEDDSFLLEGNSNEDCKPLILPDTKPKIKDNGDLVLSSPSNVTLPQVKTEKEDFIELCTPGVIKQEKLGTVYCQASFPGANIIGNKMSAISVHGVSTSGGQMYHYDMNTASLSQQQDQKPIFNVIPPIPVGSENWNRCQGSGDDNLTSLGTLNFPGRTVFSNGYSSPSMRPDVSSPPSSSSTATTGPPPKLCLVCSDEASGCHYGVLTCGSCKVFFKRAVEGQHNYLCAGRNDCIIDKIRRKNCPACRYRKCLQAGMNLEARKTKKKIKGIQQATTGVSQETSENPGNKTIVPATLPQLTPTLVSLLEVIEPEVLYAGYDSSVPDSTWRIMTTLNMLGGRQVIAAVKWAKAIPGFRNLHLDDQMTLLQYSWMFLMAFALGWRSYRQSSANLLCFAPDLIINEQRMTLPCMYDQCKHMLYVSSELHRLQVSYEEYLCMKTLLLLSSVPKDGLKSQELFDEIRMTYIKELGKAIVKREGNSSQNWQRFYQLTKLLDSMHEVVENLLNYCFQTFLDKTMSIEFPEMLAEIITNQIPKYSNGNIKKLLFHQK

NC(N)=NCCN1CCCCCCC1
inactive: outcome [1] | Potency [2] > 20.6 µM | Potency [3] > 20.6 µM | outcome [4]

CC[N+](C)(CC)CCOC(=O)C1c2ccccc2Oc2ccccc21
inactive: outcome [1] | outcome [4]

O=C(O)CCCc1ccccc1
inactive: outcome [1] | Potency [2] > 20.6 µM

Cn1c([N+](=O)[O-])cnc1COC(N)=O
inactive: outcome [1] | Potency [2] > 20.6 µM | Potency [3] > 20.6 µM | outcome [4]

NC(N)=NS(=O)(=O)c1ccc(N)cc1
inactive: outcome [1] | Potency [2] > 20.6 µM | Potency [3] > 20.6 µM | outcome [4]

CC(=O)SC[C@@H](Cc1ccccc1)C(=O)NCC(=O)OCc1ccccc1
inactive: outcome [1] | Potency [2] > 20.6 µM | Potency [3] > 20.6 µM | outcome [4]

Cc1cc(C)nc(NS(=O)(=O)c2ccc(N)cc2)n1
inactive: outcome [1] | Potency [2] > 20.6 µM | Potency [3] > 20.6 µM | outcome [4] | outcome [5] | outcome [6] | outcome [7] | outcome [8] | viability change, negative = cytotoxic [9] -0.461% | outcome [10]

NS(=O)(=O)c1cc2c(cc1C(F)(F)F)NCNS2(=O)=O
inactive: outcome [1] | Potency [2] > 20.6 µM | Potency [3] > 20.6 µM | outcome [4]

CCCNC(C)(C)COC(=O)c1ccccc1
inactive: outcome [1] | Potency [2] > 20.6 µM | Potency [3] > 20.6 µM | outcome [4]

Cc1c(N(C)C)c(=O)n(-c2ccccc2)n1C
inactive: outcome [1] | Potency [2] > 20.6 µM | Potency [3] > 20.6 µM | outcome [4] | outcome [5] | outcome [6] | outcome [7] | outcome [8] | viability change, negative = cytotoxic [9] -14.6% | outcome [10]

OC(CCN1CCCC1)(c1ccccc1)C1CCCCC1 (centres undefined)
inactive: outcome [1] | Potency [2] > 20.6 µM

CCN(CC)CCOC(=O)C(c1ccccc1)c1ccccc1
inactive: outcome [1] | Potency [2] > 20.6 µM | Potency [3] > 20.6 µM | outcome [4]

Cc1cc(NC(=O)C2=C(O)c3ccccc3S(=O)(=O)N2C)no1
inactive: outcome [1] | Potency [2] > 20.6 µM | Potency [3] > 20.6 µM | outcome [4]

CC(=O)[C@@]1(O)CC[C@H]2[C@@H]3C[C@H](C)C4=CC(=O)C=C[C@]4(C)[C@@]3(F)[C@@H](O)C[C@@]21C
inactive: outcome [1] | Potency [2] > 20.6 µM

NS(=O)(=O)c1ccc(C(=O)O)cc1
inactive: outcome [1] | Potency [2] > 46 µM and > 20.6 µM | Potency [3] > 9.22 µM | outcome [4]

CC1(C)S[C@@H]2[C@H](NC(=O)C(C(=O)O)c3ccccc3)C(=O)N2[C@H]1C(=O)O (some centres undefined)
inactive: outcome [1] | Potency [2] > 20.6 µM

C[C@@H]1CCC[C@H](C)N1
inactive: outcome [1] | Potency [2] > 20.6 µM | Potency [3] > 20.6 µM | outcome [4]

Cc1c(NC(=O)c2cccnc2)c(=O)n(-c2ccccc2)n1C
inactive: outcome [1] | Potency [2] > 20.6 µM | Potency [3] > 20.6 µM | outcome [4]

COc1ccc2cc(CCC(C)=O)ccc2c1
inactive: outcome [1] | Potency [2] > 20.6 µM | Potency [3] > 20.6 µM | outcome [4]

COc1ccc(NS(=O)(=O)c2ccc(N)cc2)nn1
inactive: outcome [1] | Potency [2] > 20.6 µM | Potency [3] > 20.6 µM | outcome [4]

Cc1cccc(Nc2ccccc2C(=O)O)c1C
inactive: outcome [1] | Potency [2] > 20.6 µM | Potency [3] > 20.6 µM | outcome [4]

CC(=O)NS(=O)(=O)c1ccc(N)cc1
inactive: outcome [1] | Potency [2] > 20.6 µM | Potency [3] > 20.6 µM | outcome [4] | outcome [5] | outcome [6] | outcome [7] | outcome [8] | viability change, negative = cytotoxic [9] -13.1% | outcome [10]

CCOC(=O)[C@H](CCc1ccccc1)N[C@@H](C)C(=O)N1CCC[C@H]1C(=O)O
inactive: outcome [1] | Potency [2] > 20.6 µM | Potency [3] > 20.6 µM | outcome [4]

O=C(O)c1ccccc1OP(=O)(O)O
inactive: outcome [1] | Potency [2] > 20.6 µM | Potency [3] > 20.6 µM | outcome [4]
